Hits are enriched below; roughly 6.8% of the tested compounds scored in any of these assays.
KB-3-1 cytotox: kills parental KB-3-1 adenocarcinoma cells | AID 1347075 | KB-3-1 viability, CellTiter-Glo ATP luminescence, 72 h | Potency, µM (titrated, usually from 46.1 µM), most hits filed as cytotoxic | hit rate 1.4% among 400,000; note: % is set by controls: 0 for no effect and ±100 for the full control effect; nearly all actives have a fitted effect of over 60% in size
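Luminescent ATP read-out (CellTiter-Glo) measures survival of drug-naive KB-3-1 cells after 72 h compound exposure at 37 °C. Titration series was screened from lowest to highest concentration, with DMSO vehicle plates as background controls.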
PTAP TSG101 blk: blocks PTAP/TSG101 interaction to inhibit HIV-1 budding; 340,000 tested, under 10 active; Fluorescence polarization, FITC-PTAP peptide / Tsg101 binding; Q99816; AID 493005; Potency, µM (titrated, usually from 115 µM), without a hit: at the highest dose activity change, negative = inhibition, hits mostly inhibitors; active = well fitted inhibition curve with a large enough effect in the main read-out, with a control signal flat, not every such curve was filed as active; inconclusive = small, poorly fitted or top-dose-only effect, or effect the other way, or a change in a side signal; inactive = no such curve, though single readings can be large or run the other way; note: % of control where 0% means no effect
Target sequence (Q99816 whole entry, looked up): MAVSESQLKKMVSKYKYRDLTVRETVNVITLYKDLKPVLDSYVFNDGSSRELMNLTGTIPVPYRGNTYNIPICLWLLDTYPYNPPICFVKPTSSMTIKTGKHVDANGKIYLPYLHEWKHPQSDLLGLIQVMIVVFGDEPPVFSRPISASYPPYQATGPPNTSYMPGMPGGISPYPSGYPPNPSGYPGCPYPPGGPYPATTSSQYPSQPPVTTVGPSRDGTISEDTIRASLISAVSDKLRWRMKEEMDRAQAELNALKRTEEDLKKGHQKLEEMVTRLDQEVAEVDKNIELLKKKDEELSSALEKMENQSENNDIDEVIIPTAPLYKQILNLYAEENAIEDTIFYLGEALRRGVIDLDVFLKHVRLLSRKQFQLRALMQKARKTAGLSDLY
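Compounds were pin-transferred onto Tsg101 binding domain (10 uM final) in HEPES pH 7.5 buffer, then FITC-PTAP peptide was added at 50 nM final. After 20 min at RT, polarization reported peptide displacement across a qHTS concentration series.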
KB-V1 cytotox: KB-V1 MDR subline cytotoxicity. AID 1347076. hit rate 3.4% among 400,000. KB-V1 MDR cells viability, CellTiter-Glo, 72 h. Potency, µM (titrated, usually from 46.1 µM), usual class: cytotoxic; note: % is set by controls: 0 for no effect and ±100 for the full control effect; nearly all actives have a fitted effect of over 60% in size
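Drug-selected KB-V1 cells, grown in DMEM lacking phenol red with 10% FBS, receive compound titrations; after three days at 37 degrees C, surviving cell ATP is quantified by CellTiter-Glo luminescence and responses normalized and curve-fitted.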
PINK1 modulator: changes PINK1 expression. AID 624263. PINK1 immunofluorescence, high-content cytometry, 24 h. Potency, µM (doses to about 76.6 µM), for the others: at the highest dose activation (PINK1 increase), most hits filed as activators. hit rate 0.2% among 410,000; active = well fitted activation curve with a large enough effect; inconclusive = small, poorly fitted or top-dose-only effect; cell line not stated here; note: % of control where 0% means no effect; nearly all actives have a fitted effect of over 65% in size
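Compound titrations (5 concentrations, 24 h) on a stable cell line; DMSO and CCCP controls. Endpoint: fixed-cell PINK1 immunofluorescence with mitochondrial, cell and nuclear markers, scanned by microplate cytometer.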
MCF10A rereplic: DNA re-replication induction in MCF 10a cells; Potency, µM (titrated, usually from 46.1 µM), without a hit: at the highest dose activity, positive = re-replication, actives largely listed as activators; hit rate 2.9% among 350,000; AID 624296; MCF 10A DNA re-replication, Hoechst nuclear intensity, 48 h; note: % of control where 0% means no effect; nearly all actives have a fitted effect of over 50% in size
SW480 rerep: induces DNA re-replication in SW480 colon adenocarcinoma cells. SW480 DNA re-replication, Hoechst DNA content imaging, 48 h. Potency, µM (doses to about 46.1 µM), without a hit: at the top dose re-replication activation, hits mostly activators. hit rate 1.8% among 340,000. AID 624297; note: % of control where 0% means no effect; nearly all actives have a fitted effect of over 55% in size
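Quantitative HTS format with DMSO vehicle controls; 48 hr drug incubation at 37 C, then 40 min Hoechst staining and scanning imager measurement at 405 nm excitation.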
Active calls of the source: *; i = inactive; ? = inconclusive; nt = no result given; [ ] = dose if it differs, or a comment. Unless noted, calls come from the whole dose curve; as a rule, active = well fitted curve in the direction sought with a large enough effect; inconclusive = small, poorly fitted or top-dose-only effect, or another doubt; inactive = no such curve, though single readings can be large; an effect the other way counts as inactive or inconclusive. Potency is the fitted concentration of half-maximal effect.

SMILES | KB-3-1 cytotox | PTAP TSG101 blk | KB-V1 cytotox | PINK1 modulator | MCF10A rereplic | SW480 rerep
Cc1sc2ncnc(NCc3ccco3)c2c1C | 6.5µM* | -2% | 2.6µM* | ? | -3% | 1%
CCCCOc1ccc(C(=O)NCC(=O)OC2CCOC2=O)cc1 (centres undefined) | ? | -3% | i | -1% | 3.3µM* | ?
COc1ccc(-n2nc(C(=O)N(C)c3cccc(C(F)(F)F)c3)c3c4ccccc4n(C)c3c2=O)cc1 | i | nt | i | 2% | nt | nt
O=C1c2ccccc2C(=O)C1c1cc2ccccc2cn1 | i | nt | i | -1% | nt | nt
COC1=C(N)C(=O)c2nc(-c3nc(C(=O)O)c(C)c(-c4ccc(OC)c(OC)c4O)c3N)ccc2C1=O | 0.15µM* | -3% | 0.21µM* | 0% | -8% | -149%
COC(=O)c1cc(C#N)c(N2CCN(C)CC2)nc1C | i | -3% | i | -1% | 21µM* | -70%
COc1ccccc1CN(C)C(=O)c1cc(-c2cccs2)nc2ccccc12 | ? | 2% | ? | -3% | 18µM* | 10%
CCOc1ccc(NC(=O)CSC2=Nc3ccccc3C3=NC(CCC(=O)NCc4ccccc4)C(=O)N23)cc1 (centres undefined) | ? | nt | i | 1% | nt | nt
CCN1/C(=C/c2cccc[n+]2C)Sc2ccc(OC)cc21 | ? | -6% | i | 25µM* | 19% | 1%
O=[N+]([O-])c1ccc(/C=N/Nc2ccc3ccccc3c2)o1 | i | 0% | i | 6% | 10% | ?
O=[N+]([O-])c1ccc(-n2nnnc2-c2ccccc2)c([N+](=O)[O-])c1 | i | -2% | 18µM* | -1% | 4.1µM* | 5.2µM*
O=c1c(-c2ccc(F)cc2)nc2cnc(N3CCNCC3)nc2n1-c1ccccc1 | nt | nt | nt | 1% | nt | nt
O=C(O)c1cccc(Cn2c(Cl)c(/C=N/NC(=O)c3ccc(O)cc3)sc2=O)c1 | i | -3% | i | 0% | 1% | 3%
CC(C)(C)c1cnnn1-c1ccc(C=O)cc1 | i | -4% | i | -2%[38.3 µM] | 0% | -1%
Nc1nc(Cl)cc(N2CCC(c3cc(-c4ccc(Cl)cc4)n[nH]3)CC2)n1 | ? | -3% | 15µM* | -5%[38.3 µM] | 26µM* | 16µM*
CCOC(=O)N1CCN(C(=O)c2cccc(N3C(=O)NC4CC3(C)Oc3ccc(Cl)cc34)c2)CC1 (centres undefined) | ? | -1% | i | 4% | 16µM* | 13µM*
CN(Cc1cc(Cl)cc(Cl)c1)CC(C(=O)c1ccccc1)c1ccccc1 (centres undefined) | ? | -1% | i | 1% | 16µM* | 13µM*
Cc1ccc(C2=NN(C(=O)c3cccs3)C(c3ccccc3O)C2)cc1 (centres undefined) | i | 2% | i | 2% | 21µM* | ?
Cc1ccc(S(=O)(=O)N2[C@H](CC(=O)c3cccs3)OC[C@@H]2C(C)C)cc1 | 18µM* | nt | 18µM* | nt | nt | nt
COc1cc(/C=N/Nc2nc(Nc3ccccc3)nc(N3CCCCC3)n2)ccc1OCC(=O)O | i | -7% | i | 1% | -3% | -9%
COc1ccc(CN2CCC3(CCC(CNC(=O)c4ccnn4C)O3)CC2)c(C)c1C (centres undefined) | nt | nt | nt | 0% | nt | nt
O=C(c1cccc(S(=O)(=O)N2CCOCC2)c1)N(CCc1ccccc1)Cc1ccccc1 | ? | -5% | i | -1% | 6% | -15%
O=C(OCc1ccc(O)cc1)c1c(-c2ccsc2)oc2ccc(N3CCOCC3)cc12 | ? | -2% | ? | 1% | 21µM* | 21µM*
CNc1cc(C)c(C#N)c2nc3ccccc3n12 | i | -4% | i | 2% | 27% | ?
Nc1nc2ccccc2cc1C(=O)NCc1ccc(-c2ccccc2)cc1 | 2.3µM* | nt | 2.6µM* | nt | nt | nt
SMILES | KB-3-1 cytotox | PTAP TSG101 blk | KB-V1 cytotox | PINK1 modulator | MCF10A rereplic | SW480 rerep
COc1ccc(CCNC(=O)c2cc(S(=O)(=O)N3CCCCC3)ccc2Cl)cc1 | i | -6% | i | 0% | ? | 18µM*
CCOC(=O)N1CCN(c2nc(-c3ccccc3)c3cc(C)ccc3n2)CC1 | i | -4% | i | 3% | 4.1µM* | ?
O=C(CC(=O)c1ccccc1)CS(=O)(=O)c1ccccc1 | i | -2% | 12µM* | -1% | ? | 5%
O=C(CNc1cccc(C(F)(F)F)c1)Nc1cccc(S(=O)(=O)N2CCCC2)c1 | ? | -7% | ? | ? | 12% | 2%
COc1ccc(NC(=O)C2CCCN(c3nnc(C)c4c(C)n(-c5ccccc5)nc34)C2)cc1Cl (centres undefined) | i | nt | i | 3% | nt | nt
COc1cc(/C=N/NC(=O)COc2cccc(F)c2)ccc1OS(=O)(=O)c1ccc(C)cc1 | ? | -2% | 5.8µM* | 0% | ? | ?
O=C(CCCCl)Nc1nc(-c2ccc3c(c2)OCCO3)cs1 | i | 1% | i | 4% | 12% | 5%
O=C(Nc1ccc(Cl)c(C(F)(F)F)c1)Nc1nnc(-c2ccncc2)s1 | ? | nt | i | nt | nt | nt
CCCc1ccc2oc(C(=O)NCCN3CCCC(C(N)=O)C3)c(C)c2c1 (centres undefined) | i | -5% | i | 5% | 24% | 21%
COC(=O)c1cccc(-c2cc(Cl)c3c(c2)CC(CNC(=O)c2cccnc2)O3)c1 (centres undefined) | nt | nt | nt | 0% | nt | nt
CCc1ccc(S(=O)(=O)c2cn(C)c3cc(N4CCC(C)CC4)c(F)cc3c2=O)cc1 | i | nt | i | 1% | nt | nt
CC(=C/c1ccco1)/C=N/NC(=O)c1ccncc1 | i | -2% | i | 3% | ? | -21%
COc1ccc(C2=C(CN(C)C)C(c3ccccc3)c3ccccc3O2)cc1 (centres undefined) | i | 0% | 12µM* | ? | 26% | ?
CC1CCCC(C)N1C(=O)CSCc1ccc(Cl)cc1 (centres undefined) | ? | -12% | 18µM* | 5%[38.3 µM] | 7% | 1%
CCc1ccc(CNCCNC(=O)c2ccco2)cc1 | i | 0% | ? | 0% | 18µM* | ?
S=C(Nc1ccc(Oc2ccccc2)cc1)NC1CCCCC1 | ? | -1% | ? | 0% | ? | 5%
CCOc1ccc(N(C(=O)Cn2nnc3ccccc32)C(C(=O)NCc2ccccc2)c2ccc(OC)cc2)cc1 (centres undefined) | nt | nt | nt | 3% | nt | nt
CC(C)(C)C(=O)Nc1nnc(SCc2ccc(F)cc2)s1 | i | -6% | ? | nt | -1% | -15%
CCc1ccccc1NC(=O)C1(C)Cc2ccccc2C(=O)O1 (centres undefined) | i | nt | i | -4% | nt | nt
COc1ccc(C(=O)/C(C#N)=N/Nc2ccc([N+](=O)[O-])cc2)cc1 | 2.3µM* | -1% | 8.2µM* | 4.5µM* | ? | ?
Cc1ccc(Nc2cc(C)nc3c(C)cccc23)cc1 | ? | -5% | 8.2µM* | 1% | 7% | 0%
